Measurements published in the supplement of paper PMC10338343.
± gives the standard deviation.

These sequences were tested on MILI (PIWIL2) piRISC loaded with L1MC piRNA (26 nt) (assay: pre-steady-state target cleavage rate (min^-1); guide: L1MC piRNA 5'p-UAACUAAAUACUAUGCAAGCUGUAGG; MIWI and MILI are mouse PIWI proteins and EfPiwi is from a freshwater sponge; tags in brackets are library labels; higher = faster piRNA-guided slicing of the target). Details: auxiliary factor: none (no GTSF1).
Method in brief: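 In HEPES–potassium acetate buffer at 33 °C, […] transcribed, DNA-blocked target RNA library was mixed with 1 nM active affinity-purified piRISC carrying one synthetic guide, with or without 500 nM GTSF1 partner protein, for 0–8 or 0–960 min. Uncleaved targets were sequenced and normalised to depth and to weakly complementary targets; three trials were pooled and k3 was capped at 0.0001 min^-1. The pre-steady-state cleavage rate followed from a burst-and-steady-state fit.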
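Further: 1 nM active piRISC with 0.1 nM target library at 33 °C single turnover.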

pre-steady-state target cleavage rate, 0.00357 ± 0.0027:
UCCUGGAUCAGCUUGCAUAGGUAUUUAGUUA

pre-steady-state target cleavage rate, < 0.0001:
UCCUGGAUGUCGAACGUAAGUAUUAUAGUUA
UCCUGGAUGUCGAAGCAUAGUAAUAAGUUA
UCCUGGAUGUCGAACGAGUAGUAUUUAGUUA
UCCUGGAUGUCGAACGUAUGUAUAAAGUUA
UCCUGGAUGUCGAACGUUAGUAUUUAGUGUA
UCCUGGAUGUCGAACGUUAGUAUUUACAAA
